test system: T1, YANK3; conditions: concentration: 1 μM, replicates: in singlicate; n = 1
T1 construct: gene STK32C
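Also: KINOMEscan kinase panel screen.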

| Compound | %Inh [%] |
| --- | --- |
| CN1CCN(Cc2cccc(-c3ccc4c(Nc5ccc(Oc6ccccc6)cc5)ccnc4c3)c2)CC1 [GW578342] | 0 |
| O=C(Nc1ccccc1F)NC1CCN(c2ccnc(Nc3ccc(F)cc3)n2)CC1 [GSK1379800] | 1 |
| Cl.c1ccc(-c2ccc3c(Nc4ccc5[nH]ncc5c4)ccnc3c2)nc1 [GW440137] | 7 |
| CCn1c(-c2nonc2N)nc2c(C#CC(C)(C)O)nc(OC[C@H](N)c3ccccc3)cc21 [GSK943949] | 31 |
| O=C(Nc1cccc(-c2nn3ccccc3c2-c2ccnc(Nc3cccc(C(F)(F)F)c3)n2)c1)c1c(F)cccc1F [GSK292658] | 23 |
| Cn1cc(-c2ccc3c(c2)CCN3C(=O)Cc2cccc(F)c2)c2c(N)ncnc21 [GSK2603358] | 4 |
| COc1cc(Nc2nccc(N3CCC(NC(=O)c4cc5ccccc5s4)C3)n2)cc(OC)c1OC (stereo not drawn) [GSK1379760] | 0 |
| COCCOCCOc1cc2ncc3c4ccc(C#N)cc4[nH]c3c2cc1OC | 0 |
| Cl.Cl.NCC(NC(=O)c1cc(-c2ccccc2)c(-c2ccnc3[nH]ccc23)s1)c1ccccc1 (stereo not drawn) [GSK1321561] | 1 |
| COc1cc(Nc2nccc(-c3c(-c4cccc(NC(=O)c5c(F)cccc5F)c4)nn4ncccc34)n2)cc(OC)c1OC [GSK327238] | 56 |
| CN(C)S(=O)(=O)c1cc(-c2ccc3nccc(-c4cccc(S(N)(=O)=O)c4)c3c2)cnc1N [GSK1669921] | 2 |
| Cl.Cl.NCC(NCc1ccc(-c2ccnc3[nH]ccc23)s1)c1ccccc1 (stereo not drawn) [GSK1321565] | 0 |
